Test results taken from PubChem BioAssay.
Calls of active or inactive are those of the source. The rule behind the calls is not given here.

What follows are molecules tested on Aerobactin synthetase IucA (Klebsiella pneumoniae, hypervirulent) (assay: biochemical IucA inhibition screen of LOPAC library by absorbance (AID 1346212;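 note: 100% = no compound wells and 0% = no enzyme wells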)). Conditions: IucA enzyme assay, absorbance (OD) readout; hits give low values;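 tested at 8 µM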.

Compound | remaining activity
CN1CCc2cccc3c2[C@H]1Cc1ccc(O)c(O)c1-3 | 107% (inactive)
Nc1ccn([C@H]2CC[C@@H](CO)O2)c(=O)n1 | 121% (inactive)
NCC(O)(CS(=O)(=O)O)c1ccc(Cl)cc1 (stereo unspecified) | 103% (inactive)
NC(=O)c1ccc2[nH]ccc2c1 | 89.8% (inactive)
O=c1[nH]ccc2c(O)cccc12 | 117% (inactive)
COc1ccc(CCn2nnnc2C2(c3ccc(C)cc3)CC2)cc1 | 115% (inactive)
S=C(S)OC1CC2CC1C1CCCC21 (stereo unspecified) | 94.5% (inactive)
CCCn1c(=O)c2[nH]c(-c3ccc(OCC(=O)Nc4ccc(C#N)cc4)cc3)nc2n(CCC)c1=O | 109% (inactive)
CCCCOC(=O)NS(=O)(=O)c1sc(CC(C)C)cc1-c1ccc(Cn2c(CC)nc3c(C)cc(C)nc32)cc1 | 116% (inactive)
O=C(N[C@@H](Cc1ccccc1)C(=O)CCl)OCc1ccccc1 | 111% (inactive)
CC(C)COC(=O)OCN1C(=O)CN(CCN2CC(=O)N(COC(=O)OCC(C)C)C(=O)C2)CC1=O | 96.8% (inactive)
Cc1ccc(OC[C@H](O)[C@H](C)NC(C)C)c2c1CCC2 | 101% (inactive)
Cc1[nH]c(=O)c(C#N)cc1-c1ccncc1 | 123% (inactive)
C=C[C@H]1CN2CC[C@H]1C[C@H]2[C@H](O)c1ccnc2ccc(OC)cc12 | 110% (inactive)
c1ccc(C(NCCNC(c2ccccc2)c2ccccc2)c2ccccc2)cc1 | 117% (inactive)
O=C1NCN(c2ccccc2)C12CCN(CCCC(c1ccc(F)cc1)c1ccc(F)cc1)CC2 | 104% (inactive)
